Shown are actives, neighbours in structure and some others; about 6% of the full set was active somewhere.
D3 antag: D3 dopamine receptor (human) antagonism; 360,000 tested, 2.5% active; max response, negative = inhibition, %; D3R cells, DiscoveRx beta-arrestin luminescence, antagonist mode; active compounds read low; P35462; AID 652054; in the data active = max response below about -50%; note: % is set by controls: 0 for no effect and ±100 for the full control effect
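Cells plated overnight at 1500 cells/well, then exposed to library compounds with dopamine controls for 90 minutes at 37 degrees C. DiscoveRx reagent added for 30–60 minutes at room temperature; luminescence read, quantitative HTS format.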
D1 potentiator: potentiators of human D1 dopamine receptor | P21728 | HEK293 TREx D1 cells, calcium flux, dopamine EC20 potentiation | potentiation, % at 10 µM | 360,000 tested, 0.036% active | AID 504651; in the data active = potentiation above about 30%; note: 0% is about no effect
Target sequence (P21728 whole entry, looked up): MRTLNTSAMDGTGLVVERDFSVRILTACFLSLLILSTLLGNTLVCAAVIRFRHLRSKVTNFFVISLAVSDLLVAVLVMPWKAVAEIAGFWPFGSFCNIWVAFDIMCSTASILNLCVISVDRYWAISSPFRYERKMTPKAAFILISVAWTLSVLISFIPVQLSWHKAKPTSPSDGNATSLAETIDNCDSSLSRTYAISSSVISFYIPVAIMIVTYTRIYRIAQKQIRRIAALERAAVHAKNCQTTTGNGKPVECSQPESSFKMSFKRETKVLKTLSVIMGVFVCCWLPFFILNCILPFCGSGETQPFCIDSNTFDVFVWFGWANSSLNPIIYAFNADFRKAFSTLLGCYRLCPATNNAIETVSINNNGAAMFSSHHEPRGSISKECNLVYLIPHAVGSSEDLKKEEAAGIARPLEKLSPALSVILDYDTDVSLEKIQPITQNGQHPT
D3 ag: activates the human D3 dopamine receptor | 410,000 tested, 0.58% active | D3R DiscoveRx beta-arrestin cells, luminescence, 90 min | max activation, % | P35462 | AID 652048; in the data active = max activation above about 30%; note: 0% is about no effect
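Cells at 1500/well, incubated overnight, then treated with pinned compounds (dopamine as control) for 90 min at 37 degrees C. DiscoveRx reagent added for 30 - 60 minutes at room temperature; luminescence read.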
D1 agonist: human D1 receptor agonism. P21728. activation, % at 2 µM. HEK293 T-REx D1 cells, calcium flux, agonist mode. 360,000 tested, 1% active; in the data active = activation above about 30%; note: 0% is about no effect
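Inducible HEK293 T-REx D1 cells, force-coupled to calcium signalling, were plated at 4000 cells/well with tetracycline and held overnight at 30 C. After no-wash calcium dye loading, compound-evoked calcium rise over 180 s flagged agonists.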
D1 antagonist: human D1 dopamine receptor antagonism. 360,000 tested, 3.2% active. HEK293 TREx D1 cells, calcium flux, dopamine EC80; active compounds read low. AID 504652. activity change, negative = inhibition, % at 10 µM; in the data active = activity change below about -30%; note: % is set by controls: 0 for no effect and ±100 for the full control effect
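Tetracycline-induced HEK293 Trex D1 cells, force-coupled to calcium, dye-loaded; compounds added and read 180 s, then EC80 dopamine added and calcium flux tracked kinetically another 180 s.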
* = called active by the depositor; ? = inconclusive; · = no result given.

SMILES	D3 antag	D1 potentiator	D3 ag	D1 agonist	D1 antagonist
COC(=O)c1cc(S(=O)(=O)N2CCCC(C)C2)cn1C (stereo not drawn)	14.9	-0.8	4.0	2.0	-7.7
CC(=O)N1N=C(c2cccc(NS(=O)(=O)c3ccc(C)cc3)c2)CC1c1ccco1 (stereo not drawn)	-7.5	-3.8	2.6	12.1	-13.7
Cc1ccc(C2CC(=O)Oc3cc(O)ccc32)cc1 (stereo not drawn)	0.0	-4.7	0.0	5.2	-30.1*
CCOC(=O)N1CCC(Nc2ncnc3c2cnn3-c2ccc(C)cc2C)CC1	-17.8	-3.9	3.8	0.8	-31.1*
Cc1nc2c(o1)CCc1ccccc1C2N1CCN(C)CC1 (stereo not drawn)	-54.4*	-2.8	-13.4	5.0	-3.4
CN(C)CCNc1nc2sc3c(c2c(=O)n1Cc1ccccc1)CCCCC3	-15.7	-5.1	-4.2	65.2*	-23.4
COc1ccc(OC)c(NS(=O)(=O)c2ccc3c(c2)CCCN3C(=O)C2CCC2)c1	·	-3.7	-5.4	2.4	-6.0
COCCNC(=O)CCCn1c(SCC(=O)Nc2cccc(C)c2)nc2c(sc3ccccc32)c1=O	·	-1.6	-9.4	3.7	0.0
Fc1cccc(NC(=S)N2CCCC2)c1	-5.3	-4.6	-2.9	1.4	6.7
COc1ccc(Nc2c3c(nc4nncn24)CCC3)cc1Cl	·	-2.1	-4.4	3.5	-19.3
Cc1cc(C)c(NC(=O)CSc2nc3nc(C)cc(C)n3n2)c(C)c1	·	-2.0	6.9	-1.0	8.7
Cc1[nH]c(=O)[nH]c(=O)c1S(=O)(=O)Nc1cccc(Cl)c1C	·	0.2	9.9	-0.5	-0.9
CC1Cc2ccccc2N1Cc1cc(=O)c(OCC(=O)Nc2ccccc2)co1 (stereo not drawn)	-8.5	-3.8	3.2	2.8	-33.0*
COc1cc(OC)cc(C(=O)N2CCN(C3CCN(Cc4ccccc4)CC3)CC2)c1	-62.3*	-2.6	-6.1	-0.3	-22.8
CN(C)CCCNCCCNC(=O)/C=N/O	18.7	-7.8	7.9	0.6	-38.3*
C[S+](C)CCC(N)C(=O)O (stereo not drawn)	·	·	1.3	·	·
COc1ccc2cc(C(c3nnnn3C(C)(C)C)N3CCc4ccccc4C3)c(=O)[nH]c2c1 (stereo not drawn)	·	-2.4	·	-0.4	-45.0*
Cc1cccc(-c2nc3ccccc3n3c(-c4ccccc4)c4c(=O)n(C)c(=O)n(C)c4c23)c1	·	-3.4	-3.7	0.4	-0.2
CC(C)CCNC(=O)c1cccc(Nc2nc3ccccc3n3nnnc23)c1	·	-2.9	-12.4	-0.3	5.1
COc1cccc(NC(=O)Cn2c(CCC(=O)O)ccc2-c2cccs2)c1	4.5	-3.1	-10.2	1.5	-4.3
Cc1ccc(C)c(S(=O)(=O)NCc2cccnc2)c1	-19.9	-5.5	5.2	-1.5	7.7
COc1ccc(C(=O)Nc2ccccc2N2CCOCC2)cc1[N+](=O)[O-]	-5.1	0.4	2.7	0.9	-32.1*
O=C(Nc1ccc([N+](=O)[O-])cc1)c1ccccc1F	?	-8.6	-11.3	2.4	-17.4
Cc1cccc(C)c1OCc1cc(C(=O)N2CCC(c3ccncc3)CC2)no1	13.3	-6.2	1.1	11.6	-41.9*
O=C(CCN1CCN(c2ccccc2F)CC1)Nc1ccc2c(c1)OCO2	314.3	-11.8	40.4*	2.6	-17.0
SMILES	D3 antag	D1 potentiator	D3 ag	D1 agonist	D1 antagonist
O=C(Nc1ccc(OCc2ccccc2)cc1)Nc1nnc([C@H]2C[C@H](O)[C@@H](CO)O2)s1	-52.8*	·	-14.3	·	·
C=Cc1ccc(C2=CC(=O)C[C@H](c3ccc(OC)cc3)C2)cc1	-52.1*	-5.3	-27.2	15.1	24.9
N[C@@H](C(=O)N[C@@H]1C(=O)N2C(C(=O)O)=C(CSc3cn[nH]n3)CS[C@H]12)c1ccc(O)cc1	·	·	-12.8	·	·
CCOC(=O)c1c(C)oc2c1c(C=NCc1ccccn1)c(O)c1ccccc12	-104.9*	-0.6	0.0	9.5	14.0
O=C(CC1(O)C(=O)N(CCc2ccccc2)c2ccc(Br)cc21)c1ccccc1O (stereo not drawn)	·	0.8	-21.2	-2.8	33.6
CN(C)[C@@H](CO)c1nnc([C@H](Cc2ccc(O)cc2)NC(=O)C2CCNCC2)o1	7.0	-2.9	0.0	6.4	13.8
C=CCNc1ncnc2c1[nH]c1ccc(C)cc12	15.4	-8.2	-12.0	12.4	-32.3*

Source: PubChem BioAssay (National Center for Advancing Translational Sciences (NCATS))
